Screen size: about 370,000 compounds; about 2,100 (0.57%) were called active. What follows is part of a selection rich in actives, with near analogues and random picks from the rest. A number with no mark means an inactive call.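 How the source made its calls: active means inhibition above mean plus 3 SD of compounds lying within the high and low control bounds (cut at about 19% in these data); inactive means the rest.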

Group 3 secretory phospholipase A2 (Homo sapiens), sequence (Q9NZ20 whole entry, looked up): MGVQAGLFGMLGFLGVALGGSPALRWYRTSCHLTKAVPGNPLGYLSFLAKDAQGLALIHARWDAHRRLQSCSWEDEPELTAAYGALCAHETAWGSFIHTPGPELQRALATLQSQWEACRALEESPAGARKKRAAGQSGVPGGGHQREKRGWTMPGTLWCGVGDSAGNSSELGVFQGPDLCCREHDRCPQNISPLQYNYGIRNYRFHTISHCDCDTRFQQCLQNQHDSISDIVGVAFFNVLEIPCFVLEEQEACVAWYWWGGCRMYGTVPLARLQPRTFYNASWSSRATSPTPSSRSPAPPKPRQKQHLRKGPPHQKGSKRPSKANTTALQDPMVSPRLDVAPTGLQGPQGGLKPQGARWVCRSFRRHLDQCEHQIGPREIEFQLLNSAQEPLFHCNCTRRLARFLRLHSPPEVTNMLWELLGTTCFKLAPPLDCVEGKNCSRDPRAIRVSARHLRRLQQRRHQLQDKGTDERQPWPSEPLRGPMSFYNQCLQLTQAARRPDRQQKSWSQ

The test concerns the target Group 3 secretory phospholipase A2 (Homo sapiens) (UniProt Q9NZ20). The experiment in a line: HGIII-sPLA2 enzyme inhibition – biochemical, QFRET, BODIPY PC-A2 liposome substrate, primary screen (AID 743126).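 Further: 0% = median of test compound wells and 100% = no enzyme DMSO wells.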 As to conditions: QFRET BODIPY PC-A2 liposome hydrolysis, fluorescence; at 12.2 µM; stronger effect = higher value.
As to `Cc1cc(=O)n(C)c(=O)n1CCCNc1ccccc1`, the inhibition (as a rule, the drop in the measured response relative to a control, in per cent) is -0.01%.
With `Cc1ccccc1NC(=O)Cn1nnc(-c2ccccc2F)n1` the figure was -6.88%; with `CCOC(=O)C1CCN(C(=O)C(C)(C)NC(=O)Nc2ccc(F)c(F)c2)CC1`, 1.05%; with `CCCC[C@H]1C2CC(OC(=O)NCc3ccccc3)C(C2)[C@H]2CCCCN21` (some centres undefined), 9.24%.
Regarding `CCOc1ccc(Br)cc1S(=O)(=O)N1CCC(C(=O)O)CC1`, the inhibition was 5.01%.
Take `CCN(CC(=O)NCCc1ccccc1)S(=O)(=O)c1ccccc1`: the inhibition is 0.93%.
With `COc1ccccc1OCCn1c(SCC(N)=O)nc2ccccc21` the figure was 22.2% (active).
With `COc1ccccc1OCC(=O)OCn1c(SC)nnc(C)c1=O` the figure was 21.3% (active).
On to `CN(C)S(=O)(=O)c1cccc(NC(=S)N/N=C/C(=O)c2ccccc2)c1`, for which the inhibition was 24% (active).
In the case of `Cc1cc(C)cc(NC(=O)N2CCC(N(C)CCC(C)C)CC2)c1`, the inhibition is 10.3%.
With `CC(C)CC(=O)NC(=S)Nc1ccc(F)cc1F` the figure was 6.75%; with `CCCCOCCCNC(=O)C[C@H]1C[C@@]2(C(=O)OC)C(=C[C@H](C(C)(C)C)O[C@@H]2C)N(CCc2ccc(OC)c(OC)c2)C1=O`, -14.2%; with `NS(=O)(=O)c1ccc(CNC(=S)NC(=O)c2ccco2)cc1`, -1.55%.
In the case of `CN(C)S(=O)(=O)c1cccc(C(=O)N/N=C\c2ccco2)c1` it was 1.45%.
In the case of `COc1ccccc1-c1cnn2c(N3CCOCC3)cc(C)nc12` it was 17.5%.
On to `O=C(C1CCN(S(=O)(=O)c2ccccc2)CC1)N1CCN(C2CCCCC2)CC1`, for which the inhibition is 8.19%.
`Cc1ccccc1NC(=O)C1CCN(c2ncccn2)CC1`: the inhibition was 19.5% (active).
For `COCCCNC(=O)CNC(=S)N(Cc1cc(OC)c(OC)c(OC)c1)C1CCCC1`, the inhibition was 26.1% (active).
For `CC(C)(c1ccccc1)c1ccc(OCCN)cc1`, the inhibition is 23.6% (active).
With `COC(=O)[C@]12C[C@H](CC(=O)NCc3ccccc3)C(=O)N(CCc3ccc(OC)c(OC)c3)C1=C[C@H](C(C)(C)C)O[C@@H]2C` the figure was -21.4%; with `O=C(Nc1cc(Cl)cc(Cl)c1)OCCN1CCCC12CCC(c1ccccc1)CC2` (centres undefined), -8.41%.
With `O=C(OCC#CCSc1nnc(-c2ccco2)o1)c1ccc(F)cc1` the figure was 1.02%.
With `CCOC(=O)C1(Cc2cccc(OC)c2)CCCN(S(=O)(=O)c2cccnc2)C1` (centres undefined) the figure was 1.51%.
For the molecule `COc1ccc(C(=O)Nc2sc(C)c(C)c2CN2CCOCC2)cc1`, the inhibition is 21.9% (active).
In the case of `COC(=O)C[C@H]1CC[C@H]2[C@H](COc3ccc(NC(=O)C4CC4)cc3C(=O)N2C)O1` it was -1.19%.
Consider `O=C(CSc1nnc(COc2ccccc2)n1Cc1ccco1)c1ccc2ccccc2c1`, for which the inhibition is -53.5%.
In the case of `O=C(CSc1nnc(-c2cccc(Cl)c2)n1Cc1ccco1)Nc1ccc(OCc2ccccc2)cc1` it was -12.1%.
With `Nc1ccc2nn(-c3ccc(Cl)cc3)nc2c1` the figure was 0.58%; with `Nn1c(SCC(=O)Nc2ccc(S(N)(=O)=O)cc2)nnc1-c1n[nH]c2c1CCC2`, 9.17%; with `CC(C)(C)NC(=O)Cn1c(SCC(=O)Nc2nccs2)nc2ccccc21`, 3.98%.
In the case of `CN(CCc1ccccc1)C(=O)Cn1nc(-c2ccccc2)ccc1=O` it was 4.61%.
With `COc1ccc(CN2C/C(=C/c3ccccc3)N3C(=O)C[C@@H](c4ccccc4)N=C23)c(OC)c1`, the inhibition was -11.6%.
With `COc1ccnc(NC(=S)N2CCN(c3ncc(C(F)(F)F)cc3Cl)CC2)c1` the figure was 23.3% (active); with `O=C(Nc1ccc(CSc2ccccc2)cc1)c1ccc(CN2CCOCC2)cc1`, -16.7%.
With `CC1CCN(C(=S)NC(=O)c2ccccc2Br)CC1` the figure was 16.3%.
With `Cc1c(C(=O)N/N=C/c2ccccc2)[nH]c2c([N+](=O)[O-])cccc12` the figure was 21.8% (active); with `C=CS(=O)(=O)N(Cc1nnn(Cc2ccccc2)c1Br)[C@H](C(=O)OC)C(C)C`, 4.97%.
Turning to `COc1cccc(Cn2cc(COC(=O)Nc3ccc(F)cc3)nn2)c1`, the inhibition was -7.76%.
With `O=S(=O)(NC(=S)Nc1ccccc1)c1ccc(F)cc1` the figure was -1.06%.
Take `Cc1ccc(CC2(C)C(=O)Nc3ccc(OC(F)(F)F)cc32)cc1` (centres undefined): the inhibition was -5.51%.
Consider `COC(=O)[C@H](C(C)C)N(CCCc1cn(Cc2ccccc2)nn1)S(=O)(=O)c1ccc(F)cc1Br`, for which the inhibition is -15.2%.
For `Cc1cc(C)n2ncc(C(=O)Nc3ccc4c(c3)OCCO4)c2n1`, the inhibition is 0.96%.
`Cc1cc(-n2nc(C)cc2C)n2ncc(-c3ccccc3)c2n1`: the inhibition was 21.3% (active).
With `CC(=O)NN1C(=O)c2ccccc2NC1c1ccccc1` (centres undefined) the figure was 4.64%; with `C=CCN1C(=O)[C@@H](CC(=O)N2CCN(C(=O)c3ccco3)CC2)[C@]2(C(=O)OC)CCCCC=C12`, 13.7%.
With `Cc1ccc(C(=O)Nc2nc(N)n(-c3ccccc3)n2)cc1` the figure was 12.6%.
In the case of `Cc1ccc2sc(NNC(=O)c3ccc4c(c3)OCCO4)nc2c1C` it was 39.7% (active); in that of `CC(=O)O[C@@]1(C(C)=O)CCC2[C@H]3C=C(C)C4=CC(=O)CC[C@@]4(C)C3CC[C@]21C` (some centres undefined), 14%; in that of `O=C(Nc1ccccc1)N1CCN(Cc2nc3ccccc3c(=O)[nH]2)CC1`, 7.43%.
Regarding `O=C(CN1CCC(NC(=O)NCc2ccccc2)CC1)Nc1ccc2c(c1)OCCO2`, the inhibition is 4.02%.
In the case of `CC(c1ccc(N)cc1)c1cn(C)c2ccccc12` (centres undefined) it was 13.1%; in that of `CCN(CC(=O)NC1CCS(=O)(=O)C1)S(=O)(=O)c1ccccc1` (centres undefined), 22.4% (active).
Turning to `CC(C)(C)c1cc2cccnc2n1Cc1cccc(F)c1`, the inhibition is 20.9% (active).
With `Cc1ccccc1-n1c(SCC(=O)Nc2cccc3ccccc23)nc(O)cc1=O` the figure was -4.85%; with `COc1ccc(-n2c(SCC(=O)NC3CCCC3)nnc2-c2ccncc2)cc1`, 12.7%.
With `CN(C(=O)CSc1nnc(Nc2ccccc2)s1)C1CCS(=O)(=O)C1` (centres undefined), the inhibition was -0.8%.
With `O=C(CSc1nnc(SCc2ccc(Cl)cc2)s1)N/N=C/c1ccccc1Cl` the figure was -4.99%; with `Brc1ccc(C2CC(c3ccccc3)=Nc3ccccc3N2)cc1` (centres undefined), -5.39%; with `CCOC(=O)C(=Cc1ccccc1)C(=O)c1ccccc1`, 8.51%.
In the case of `Cn1cc(Cl)c(C(=O)NNC(=S)Nc2cccc(Cl)c2)n1` it was 42.2% (active).
With `COC(=O)C[C@@H]1CC[C@@H]2[C@@H](COc3ccc(NC(=O)Nc4ccc(F)c(F)c4)cc3C(=O)N2C)O1` the figure was -13.5%; with `C=CCn1c(SCC(=O)NC)nnc1C12CC3CC(CC(C3)C1)C2`, 0.19%.
Regarding `O=C(NN=Cc1ccco1)C(=O)Nc1ccc(Cl)c([N+](=O)[O-])c1`, the inhibition is 3.31%.
In the case of `COC(CNC(=O)[C@H](Cc1ccccc1)NC1(C(=O)NC2CCCCC2)CCCCC1)OC` it was -3.08%; in that of `CCN(Cc1ccccc1)C(=O)CN1C(=S)NC(C)(C)CC1C` (centres undefined), 31.1% (active).
In the case of `CCCCn1c(N)c(N(CCOC)C(=O)CSCC(=O)Nc2cccc(C)c2)c(=O)[nH]c1=O` it was 0.3%; in that of `COc1ccc(C(=O)NCCSc2ccccc2C)cc1`, -6.45%; in that of `COC1=C[C@H](C(=O)NCCNC(C)=O)[C@H](C)[C@@H](c2ccccc2)CC1=O`, -0.85%.
With `S=C(Nc1ccc(Br)cc1Cl)NC1CCN(Cc2ccccc2)CC1` the figure was 0.32%; with `Cc1cc(C)nc(NC(=S)N2CCN(c3ccc(C(F)(F)F)cn3)CC2)c1`, 11.2%; with `CCCCn1c(=S)[nH]c2ccccc2c1=O`, 25.3% (active).
With `Cc1cc(C(=O)Nc2ccc(C)c(S(=O)(=O)N3CCOCC3)c2)c2ccccc2n1`, the inhibition is -16.7%.
Consider `Cc1ccc(CN2CCCCC(NC(=O)C3CCCCC3)C2=O)cc1` (centres undefined), for which the inhibition was 2.08%.
For `O=C(NNc1cc(Cl)cc(Cl)c1)c1c(F)cccc1Cl`, the inhibition is 3.94%.
In the case of `Cc1cc(NS(=O)(=O)c2ccc(NC(=O)CSc3nnc(SCc4ccc(F)cc4)s3)cc2)nc(C)n1` it was -29.3%.
In the case of `COc1ccc(-n2c(SCC(=O)Nc3ccccc3-c3ccccc3)nnc2-c2cccnc2)cc1` it was -5.21%.
With `O=C(NC1CCCC1)C1CSCCS(=O)(=O)N1Cc1ccccc1` (centres undefined) the figure was 2.48%; with `CCn1c(=O)n2n(c1=O)[C@@]1(C=C3CCCC[C@H]32)N=C(NC(=O)c2ccccc2)N(Cc2ccccc2)[C@H]1Cc1ccccc1`, 10.8%; with `NC[C@H](Cc1ccccc1)NCCc1cc(C(F)(F)F)cc(C(F)(F)F)c1`, 21.8% (active).
Take `O=S(=O)(Nc1ccccn1)c1cccc(S(=O)(=O)c2ccc(Cl)cc2)c1`: the inhibition is -7.39%.
In the case of `CCOC(=O)NN1C(=O)c2ccccc2NC1c1cccc(O)c1` (centres undefined) it was -3.61%; in that of `CC(NC(=O)COC(=O)Cn1cc(C(F)(F)F)ccc1=O)c1ccccc1` (centres undefined), 19.8% (active); in that of `Cc1ccc(-n2c(SCC(=O)Nc3cccc4ccccc34)nnc2-c2ccccn2)cc1`, -5.54%.
In the case of `CC(C)(C)NC(=O)C(c1cccnc1)N(C(=O)c1cnco1)c1ccc(C(C)(C)C)cc1` (centres undefined) it was -5.08%; in that of `Cc1cc(C(=O)NN=C/C=C/c2ccco2)n[nH]1`, 13%; in that of `C[C@H]1[C@H](NC(=O)c2cccc(N(C)C)c2)CC[C@@]23CCCN2C(=O)CCC[C@@H]13`, -4.79%.
With `Cc1ccccc1CN1CCCCC(NC(=O)c2cccc(C#N)c2)C1=O` (centres undefined) the figure was 14%; with `Fc1ccc2nc(COCc3nc4ccc(F)cc4[nH]3)[nH]c2c1`, -3%; with `Cc1cccc(C)c1NC(=O)CN1C(=O)C(C)Oc2ccccc21` (centres undefined), 20.8% (active).

The values are drawn from PubChem BioAssay AID743126 (The Scripps Research Institute Molecular Screening Center, 2013).
